Screening data as filed in PubChem.
ssDAF-12 act: activators of S. stercoralis DAF-12 nuclear receptor; HEK293 ssDAF-12/GRIP1 lit1-tk-luc reporter, luminescence; % of 3 µM dafachronic acid response; activation, % at 6.8 µM; hit rate 1% among 370,000;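 active means activation above the mean over all tested compounds plus 3 SD, cut at about 0.9% in these data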;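 further: 0% = DMSO-only wells and 100% = 3 µM delta7-dafachronic acid wells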
hgDAF-12 ag: agonists of H. glycines DAF-12 nuclear receptor; hit rate 1.8% among 370,000; HEK293 GAL4-hgDAF12 UAS-luciferase reporter, agonist luminescence; normalized to butyrate control; activation, % at 6.8 µM;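 active means activation above a cutoff set at the mean of all screened compounds plus 3 SD, cut at about 10% in these data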;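 further: 0% = DMSO wells and 100% = sodium butyrate wells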
DAX1 inh-1: NR0B1 (DAX1) inhibition; P51843; HEK293 Gal4-DAX1 luciferase reporter, luminescence; inhibition, % at 6.75 µM; hit rate 0.99% among 340,000; AID 504766;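 active means inhibition above the mean over all tested compounds plus 3 SD, cut at about 4.2% in these data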;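 further: 0% = DAX1-transfected cells with DMSO and 100% = empty-vector control cells with DMSO; inhibition shows as a rise in luminescence from relieved DAX1 repression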
Target sequence (P51843 207-470 limits assumed): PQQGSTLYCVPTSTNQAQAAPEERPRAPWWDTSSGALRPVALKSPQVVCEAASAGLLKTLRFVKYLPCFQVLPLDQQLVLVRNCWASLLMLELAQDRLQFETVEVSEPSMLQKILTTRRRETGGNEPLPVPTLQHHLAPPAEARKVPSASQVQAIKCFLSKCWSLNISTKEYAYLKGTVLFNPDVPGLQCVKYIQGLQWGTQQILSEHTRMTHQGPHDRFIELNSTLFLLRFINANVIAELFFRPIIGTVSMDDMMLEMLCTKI
hcDAF-12 act: activates DAF-12 receptor from parasite H. contortus; hit rate 1.4% among 370,000; HEK293 hcDAF-12 lit1-tk-luc reporter, luminescence; 0% DMSO, 100% Δ7-dafachronic acid; AID 652067; activation, % at 6.8 µM;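 active means activation above the mean of all tested compounds plus 3 SD, cut at about 5.5% in these data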;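 further: 100% = response to 3 µM Δ7-dafachronic acid high control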
DAX1 inh-2: inhibitors of DAX1 repression of SF-1 activated StAR promoter; HEK293T StAR-luciferase reporter, SF-1/DAX-1 repression relief; inhibition, % at 6.8 µM; hit rate 1.1% among 370,000;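 active means inhibition above the mean over all tested compounds plus 3 SD, cut at about 3.6% in these data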;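 further: 0% = DAX-1 cells with DMSO and 100% = cells lacking DAX-1 with DMSO; higher inhibition means more luminescence from relief of DAX-1 repression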
* = called active by the depositor; x = no result shown. Compounds with a hit are over-represented: about 4.1% of the library has one in this group of screens.

SMILES | ssDAF-12 act | hgDAF-12 ag | DAX1 inh-1 | hcDAF-12 act | DAX1 inh-2
Cc1ccc(S(=O)(=O)N(C)CC(=O)N2CCN(Cc3ccccc3)CC2)cc1 | -1 | -2 | 5.0* | 1 | -1
Cc1ccc2cc(C=O)c(N3CCOCC3)nc2c1C | -2 | 1 | 0 | -1 | 0
CC(C)c1ccc(S(=O)(=O)N2CCN(C(=O)C3CCCCC3)CC2)cc1 | -2 | -4 | 0 | 5.8* | -2
O=C(Nc1nccs1)c1sc2cc(Cl)ccc2c1Cl | 1.4* | 5 | 1 | 2 | 1
Nc1[nH]c(C(=O)c2ccc(Br)cc2)c(-c2ccncc2)c1C(=O)c1ccccc1 | -1 | -3 | x | -2 | 0
CCN(CC(=O)NCc1ccncc1)S(=O)(=O)c1cc(Cl)ccc1Cl | -1 | 3 | 4.2* | -3 | 0
CCOC(=O)N1CCN(C(=O)c2ccc3nc(N4CCC(C)CC4)sc3c2)CC1 | -2 | 0 | -2 | -1 | -1
CC(=O)c1sc(N/N=C\c2ccccc2O)nc1C | 0 | 25* | 2 | 5 | 1
Cc1ccc2c(CN3CCC(C)CC3)cc(=O)oc2c1 | -1 | 11* | 2 | 3 | 2
COC(=O)c1ccccc1NC(=O)c1ccnn1C | 11* | -1 | -1 | 1 | 0
O=S(=O)(c1ccc(C(F)(F)F)cc1)N1CCCc2nc(-c3ccc(Br)cc3)ccc21 | 0 | 4 | x | 0 | 0
COC(=O)c1cn(-c2ccc(-c3noc4c3C(=O)N(CC(=O)N3CCOCC3)CC4)cc2)nn1 | -2 | 0 | x | 2 | 0
Cc1ccc(C(=O)Nc2ccc3cn[nH]c3c2)cc1S(=O)(=O)N1CCCCC1 | 0 | 6 | 0 | 6.1* | 0
COc1ccc(C(=O)NCC(=O)Nc2ccc(-c3ccccc3)cc2)cc1 | -1 | -1 | 1 | 2 | 0
COc1ccccc1OCc1nc2ccccc2n1C | 0 | 7 | 1 | 1 | 1
CCNC(=O)CC1C(=O)N(C)C(=S)N1NC(=O)c1ccc(Cl)cc1 (stereo unspecified) | -1 | -1 | 1 | -1 | 0
CCCCNC(=O)OCCCN1CCC2(CCC(c3ccccc3)CC2)C1 (stereo unspecified) | -1 | 8 | x | 0 | 1
CC(=O)Nc1cccc(Oc2cnc3ccccc3n2)c1 | 0 | 6 | 4.6* | 4 | 2
CCOc1ccc2nc(N3C(=O)/C(=C/c4ccccc4)NC3=S)sc2c1 | 0 | 10 | 5.1* | 3 | 2
Cc1cc(NC(=O)NC(=O)c2ccc(F)cc2F)n[nH]1 | 0 | 11* | 0 | 3 | 3
CCOC(=O)C(=O)N=Nc1c(O)n(C)c2ccccc12 | -1 | -1 | 1 | 3 | 1
CCCc1c(C(=O)Nc2ccc(OC)cc2)cnn1-c1ccccc1 | 0 | 3 | 6.3* | 2 | 0
COc1ccc(NC(=O)/C=C/c2ccco2)cn1 | -1 | 9 | 0 | 3 | 2
O=C(OCc1cn(Cc2cccc(Cl)c2)nn1)N1CCCC1 | -1 | 1 | x | -2 | -1
CCN1CCN(c2ccc(S(=O)(=O)N3CCOCC3)cc2NC(=O)c2cccc([N+](=O)[O-])c2)CC1 | 1.1* | 3 | 1 | 1 | 0
SMILES | ssDAF-12 act | hgDAF-12 ag | DAX1 inh-1 | hcDAF-12 act | DAX1 inh-2
Cc1ccc(C(=O)NCc2cccs2)cc1S(=O)(=O)N1CCCCC1 | 1.2* | 0 | -1 | -1 | 0
CCCCNS(=O)(=O)/C=C/c1ccccc1CNC(=O)OC(C)(C)C | -2 | 0 | x | -3 | -1
CCCc1cc(=O)oc2cc(OCC(=O)Nc3ccccn3)ccc12 | 0 | 9 | 1 | 1 | 4.0*
Cc1ccc(S(=O)(=O)N2CCCC(C(=O)NCc3ccco3)C2)cc1 (stereo unspecified) | -1 | -5 | x | -2 | 1
CCCCCCCC(=O)N[C@H]1CC[C@@]23CCCN2C(=O)CCC[C@H]3[C@H]1C | -2 | -1 | x | 0 | x
Cn1c(CNC(=O)CNS(=O)(=O)c2ccccc2)cc(=O)n(C)c1=O | -1 | 1 | 1 | 1 | 3.8*
CC(C)C[C@H](NC1(C(=O)NC2CCCCC2)CCCCC1)C(=O)NCC(c1ccccc1)c1ccccc1 | -2 | -1 | x | -1 | x
O=C1NC(c2ccc(Br)cc2)c2c(-c3ccccc3)n[nH]c21 (stereo unspecified) | -1 | -4 | x | -3 | 0
COc1ccc(CNC(=O)CCNS(=O)(=O)c2ccc(Cl)cc2)cc1 | -1 | 2 | 1 | -1 | 0
Cc1nnc(SC(C)C(=O)NC2CCCCC2C)n1N (stereo unspecified) | -1 | -1 | 4.3* | -2 | 0
Cc1cc(Cl)c2oc(C(=O)N(C)Cc3ccon3)c(C)c2c1 | 0 | 13* | 1 | 2 | 1
O=C(O)c1cccc(NC(=O)c2ccc(Cl)c(S(=O)(=O)N3CCCCCC3)c2)c1 | 0 | 11* | -4 | 2 | 2
O=C(Nc1ccccc1Br)c1cc(=O)c2ccccc2o1 | 1 | 11* | 4 | 1 | 2
COc1ccc(O)c(C(=O)c2cnn(-c3ccccc3)c2)c1 | 0 | 5 | 0 | 4 | 1
Nc1cc2c(cc1Br)[nH]c(=O)c1ccccc12 | -1 | 0 | 1 | 3 | -1
c1ccc(CCNc2nc3ccccc3s2)cc1 | -1 | 5 | 2 | 1 | 0
O=C(CN1C(=O)C2CCCCC2C1=O)Nc1ccccc1N1CCCC1 (stereo unspecified) | -1 | 2 | 2 | 1 | 4.1*
c1csc(-c2nc(N3CCCCC3)no2)c1 | 0 | 6 | 5.0* | 3 | 1
CCCC(=O)N1CCC1(C)C(=O)Nc1ccc(C)cc1 (stereo unspecified) | -1 | 1 | x | 0 | 1
Cc1c(NC(=O)c2ccc(NS(=O)(=O)c3ccc(F)c(F)c3)cc2)c(=O)n(-c2ccccc2)n1C | -1 | 1 | 0 | -1 | 3.7*
CC[n+]1ccc(/C=C2\Sc3ccccc3N2CCCS(=O)(=O)[O-])c2ccccc21 | 1.2* | -1 | 0 | 4 | 0
O=C(CSc1cccc[n+]1[O-])Nc1cc([N+](=O)[O-])ccc1Cl | -1 | 2 | 0 | -1 | 0
Cc1nc2cc(NC(=O)c3ccc(Br)s3)ccc2s1 | 0 | 11* | -2 | 1 | 3
O=C1CCC[C@H]2CC3(CC[C@]24CCCN14)OCCO3 | -2 | -2 | x | 0 | x
Cc1ccc([N+](=O)[O-])c(OCc2ncc(Cl)n2C)c1 | 1.1* | 4 | 0 | 5 | 0
CCOC(=O)C1=C(C(=O)OCC)C2N(Cc3ccc(Br)cc3)c3ccccc3[C@@]23C[C@@H](C(=O)OC)N(S(=O)(=O)c2ccc(F)cc2)C3=N1 (stereo partly specified) | -2 | 2 | x | 1 | 0
O=C(Oc1ccc2ccccc2c1Br)N1CCCCCC1 | -1 | 0 | -2 | 6.5* | 3
c1ccc2c(c1)COc1c3ncccc3nn1-2 | 0 | 13* | 1 | 2 | 2
CCOC(=O)N1CCN(C(=O)c2ccc3nc(N4CCCCC4)sc3c2)CC1 | -1 | 1 | 0 | -1 | 0
Cc1nc(Nc2ccncc2)c2oc3ccccc3c2n1 | -1 | 4 | 0 | 0 | 0
